Read-outs that look alike come from different tables or passages of the source.

What all share (set-up): species or system human, MV4-11 + K-562 + COLO205 + SK-N-BE2 + OVCAR-8
In one assay the test system is DDR1. The following applies: read-out: apparent Kd, n = 1.
Another assay has as its system TEC. The following applies: read-out: apparent Kd, n = 1.
For another assay, the system named is IKBKE. The following applies: read-out: apparent Kd, n = 1.
Another assay deals with MAP4K3. The following applies: read-out: apparent Kd, n = 1.
The subject of the next assay is RPS6KA1. Particulars: read-out: apparent Kd, n = 1.
In a further assay the test system is SLK. The following applies: read-out: apparent Kd, n = 1.
A further assay deals with TGFBR1. Particulars: read-out: apparent Kd, n = 1.
For another assay, the system named is ACVR1. The following applies: read-out: apparent Kd; compound concentrations: 100 nM and 1000 nM (sheet 'Samples'), CATDS: 7.5426922392671601E-3; n = 1.
A further assay concerns AKT3. Particulars: read-out: apparent Kd, compound concentrations: 100 nM and 1000 nM (sheet 'Samples'), n = 1.
The next assay relates to AKT2. The following applies: read-out: apparent Kd; compound concentrations: 100 nM and 1000 nM (sheet 'Samples'), CATDS: 4.8057080770149398E-2; n = 1.
In another assay the test system is MAP4K2. The following applies: read-out: apparent Kd; compound concentrations:100 nM and 1000 nM (sheet 'Samples'); n = 1.
The test system of the next assay is TP53RK. Particulars: read-out: apparent Kd; compound concentrations: 100 nM and 1000 nM (sheet 'Samples'), CATDS: 0.12819898124354101; n = 1.
The subject of the next assay is CDK10. The following applies: read-out: apparent Kd; compound concentrations: 100 nM and 1000 nM (sheet 'Samples'), CATDS: 6.1619993305959599E-3; n = 1.
The subject of a further assay is MAP4K5. The following applies: read-out: apparent Kd; compound concentrations: 100 nM and 1000 nM (sheet 'Samples'), CATDS: 7.4217938627351198E-3; n = 1.
Another assay concerns NEK9. Particulars: read-out: apparent Kd; compound concentrations: 100 nM and 1000 nM (sheet 'Samples'), CATDS: 1.04770728264292E-2; n = 1.
The mark [1] stands for this setting: compound concentrations:100 nM and 1000 nM (sheet 'Samples').

On to `CC(C)N1CCC(n2cnc(-c3ccc(F)cc3)c2-c2ccnc(N)n2)CC1` [SB-223132], for which the potency estimated from few doses with DDR1 (setting [1]) is 928 nM.

Turning to `CCOC(=O)N1CCC(n2cnc(-c3ccc(F)cc3)c2-c2ccnc(N)n2)CC1` [SB-219952], the potency estimated from few doses in the assay with DDR1 (compound concentrations: 100 nM and 1000 nM (sheet 'Samples'), CATDS: 1.23341339187386E-2) is 531 nM; in the assay with TEC (compound concentrations: 100 nM and 1000 nM (sheet 'Samples'), CATDS: 8.8843344260598894E-3), 1200 nM.

Regarding `CNC(=O)c1ccccc1Nc1nc(Nc2ccc(N3CCOCC3)cc2)ncc1Cl.Cl` [GSK1576028A], the potency estimated from few doses in the assay with IKBKE (setting [1]) was 1540 nM; with MAP4K3 (setting [1]), 1670 nM; with RPS6KA1 (setting [1]) it was 683 nM; in the assay on SLK (setting [1]), 1120 nM; in the assay on TEC (setting [1]), 57.7 nM; in the assay with TGFBR1 (setting [1]), 780 nM.

Take `CN1C[C@@H]2Cn3c(c(C4=C(c5cn(C)c6ccccc56)C(=O)NC4=O)c4ccccc43)C[C@H]2C1.Cl` [RO0320234-001]: the potency estimated from few doses was 1520 nM in the assay on DDR1 (setting [1]) and 1190 nM in the assay on TEC (setting [1]).

For `O=C1N=C(NCCc2ccc(Cl)cc2)S/C1=C\c1ccc2ncccc2c1` [RO4498479-000], the potency estimated from few doses in the assay with ACVR1 was 1230 nM; with AKT3 (CATDS: 7.4016289423583202E-3), 1320 nM; in the assay with DDR1 (compound concentrations: 100 nM and 1000 nM (sheet 'Samples'), CATDS: 7.1142371440619002E-3) it was 1530 nM; in the assay with RPS6KA1 (compound concentrations: 100 nM and 1000 nM (sheet 'Samples'), CATDS: 6.6850452112440202E-3), 2010 nM; with TEC (compound concentrations: 100 nM and 1000 nM (sheet 'Samples'), CATDS: 9.3913889163932396E-3), 646 nM.

Consider `CCn1c(-c2nonc2N)nc2c(-c3ccccc3)ncc(OCCCN)c21.CCn1c(-c2nonc2N)nc2c(-c3ccccc3)ncc(OCCCN)c21.O=C(O)C(F)(F)F.O=C(O)C(F)(F)F` [GSK260205A], for which, in the assay with AKT2, the potency estimated from few doses was 339 nM.

On to `COc1cccc2c(-c3ccncc3)c(-c3ccc(F)cc3)nn12` [GW468513X], for which, in the assay on TGFBR1 (compound concentrations: 100 nM and 1000 nM (sheet 'Samples'), CATDS: 4.1244315663660498E-2), the potency estimated from few doses is 1080 nM.

Consider `Cc1cccc(-c2nc(Nc3ccncc3)c3sccc3n2)n1` [GW869641X], for which the potency estimated from few doses in the assay on MAP4K2 was 669 nM.

Take `CONC1=NC(=O)/C(=C/c2ccc3ncccc3c2)S1` [RO4613269-000]: in the assay on TP53RK, the potency estimated from few doses is 2200 nM.

As for `CCn1c(-c2nonc2N)nc2c(C#CC(C)(C)O)nc(CN3CCCC3)cc21` [GSK1000163A], the potency estimated from few doses in the assay with AKT3 (CATDS: 0.185643756681795) was 1430 nM.

As to `Fc1ccc(-c2c(-c3ccncc3)[nH]c3cccnc23)cc1` [RO1153853-000], the potency estimated from few doses with TGFBR1 (compound concentrations: 100 nM and 1000 nM (sheet 'Samples'), CATDS: 5.3195917052411702E-2) was 1310 nM.

For the molecule `COc1ccc(Nc2ncc(C#N)c(Nc3ccccc3C(N)=O)n2)cc1N1CCN(C)CC1.Cl` [GSK1558669A], the potency estimated from few doses was 1450 nM with CDK10; 319 nM in the assay on DDR1 (compound concentrations: 100 nM and 1000 nM (sheet 'Samples'), CATDS: 8.5132006877523293E-3); 548 nM in the assay with IKBKE (compound concentrations: 100 nM and 1000 nM (sheet 'Samples'), CATDS: 7.4158435365071704E-3); 123 nM in the assay with MAP4K3 (compound concentrations: 100 nM and 1000 nM (sheet 'Samples'), CATDS: 1.16453060646116E-2); 546 nM in the assay with MAP4K5; 164 nM in the assay with NEK9. For the same molecule, the potency estimated from few doses was 148 nM in the assay on RPS6KA1 (compound concentrations: 100 nM and 1000 nM (sheet 'Samples'), CATDS: 1.0869541528388701E-2); 84.7 nM in the assay on SLK (compound concentrations: 100 nM and 1000 nM (sheet 'Samples'), CATDS: 1.35175429318502E-2).

The record behind these values is paper PMC11062922 (Nature Chemical Biology, 2023).
